# ChEMBL document CHEMBL4513216, “Probing the Open Global Health Chemical Diversity Library for Multistage-Active Starting Points for Next-Generation Antimalarials” (ACS Infect Dis, 2020)
# The campaign covered roughly 69,000 compounds. About 8,600 (12%) showed an effect of 50% or more. The sample holds strong results, similar compounds and a random draw of the others, so the mix is not that of the screen.
# Tested on: Plasmodium berghei
# Experiment: Screen against P. berghei liver stage (PbLuc), transformed with Luciferase, at 10uM
# Type: functional, HepG2
# Conditions: tested at 10 uM
row,SMILES,INHIBITION [%]
1,CCSc1nsc(NC(=O)COc2ccc3c(c2)OCO3)n1,49.4
2,CN(C)CCN(Cc1ccc(Cl)cc1)C(=O)c1cc[nH]n1,10
3,O=C(Cc1ccsc1)N1CCC(c2noc(-c3ccncc3)n2)CC1,-0.902
4,O=C(c1ccn(-c2ccccc2)n1)N1CCCC(n2cccn2)C1 (stereo unspecified),2.97
5,Cc1ncc2c(n1)CN(CCCOc1ccc(C#N)cc1)CC2,19.2
6,CC(C)CNC(=O)[C@H]1CCS(=O)(=O)[C@@H]2CN(Cc3ccc(F)cc3)C[C@H]12,-0.371
7,CNC(=O)c1nc(CC(=O)Nc2cccc(C(F)(F)F)c2)no1,-2.61
8,COCCN1C[C@@H]2CN(Cc3cccc(F)c3)CCC[C@]2(C(=O)O)C1,-1.64
9,CC(C)N(C)Cc1cnc2n1CCN(Cc1ccc(F)cc1)C2,17.4
10,O=C1NC2(CCN(c3ncccn3)CC2)CC1c1cccnc1 (stereo unspecified),17.1
11,CC(C)CCN1C2(CCN(C(=O)C3(C)CC3)C2)c2ccccc2S1(=O)=O (stereo unspecified),6.55
12,Cc1cc(C)cc(Nc2nc(C)cc(=O)n2CC(=O)NC(C)C)c1,34.6
13,NS(=O)(=O)c1cnn(CC(=O)Nc2c(Cl)cccc2Cl)c1,42.3
14,COc1cc(N2C[C@H]3OCC[C@H]3[C@H](C(=O)N3CCCC3)C2)ncn1,30.3
15,COCCc1noc(Cn2c(=O)[nH]c3ccccc32)n1,-16.5
16,Cc1cnn(CCC(=O)N(CC2CN(C)CCO2)c2nccs2)c1 (stereo unspecified),-31.6
17,O=C(c1ccccc1)N1CCC2(CCCN2c2ncccn2)CC1,-22.1
18,CNc1cc(C2CCCN2C(=O)CCc2cnn(C)c2C)ccn1 (stereo unspecified),14.6
19,CCn1c(CC2CCN(S(=O)(=O)Cc3ccccc3)CC2)nn(C)c1=O,-28.1
20,Cc1sc(-c2ccco2)nc1C(=O)N1CCCC1Cn1cccn1 (stereo unspecified),34.7
21,CC(C)=CCN1CC2(CCN(Cc3ncc[nH]3)CC2)CC1=O,4.82
22,CC(C)N1[C@H](Cn2cncn2)C[C@@H]2CN(Cc3nccn3C)CC[C@@H]21,37.6

row,SMILES,INHIBITION [%]
1,O=C(c1n[nH]c2c1CN(C1CCOC1)CC2)N1CCCC1 (stereo unspecified),12.4
2,NCCc1cccc(CN2CCN(c3ccccc3)C(=O)C2)c1,26.8
3,CN1CCN(c2nc(-c3cnn(C)c3)cs2)CC1,-1.45
4,Cc1ccc(Nc2nccc(C3CN(C(C)C)C3)n2)nc1,61.7
5,Cc1ncc2c(n1)CCCC2NC(=O)c1ccccc1Cn1cncn1 (stereo unspecified),64
6,Cc1cc(C(=O)NCc2cccs2)c2c(C3CCCN3)noc2n1 (stereo unspecified),29.2
7,Cc1cnc(NC(C)Cc2cccnc2)nc1N(C)C (stereo unspecified),55
8,COc1ccccc1C(N)CC(C)C (stereo unspecified),48.3
9,O=C(NCCCn1cccn1)NCC(c1ccco1)N1CCCC1 (stereo unspecified),-49.5
10,CN(C)C(=O)N1CC2(CCNCC2)c2cc(Cl)ccc21,83.5
11,Cc1cccnc1Nc1nccc(C2CN(CC(N)=O)C2)n1,-4.51
12,Cc1cc(CN2CC[C@H]3C[C@H](C(=O)Nc4cccnc4C)O[C@@H]3C2)no1,48.6
13,Cc1cnn(CCNCC(=O)NCCOc2ccc(Cl)cc2)c1,-0.96
14,CNc1cncc(C2CCCN2C(=O)CCn2ccnc2C(C)C)n1 (stereo unspecified),21.685
15,O=C(NCc1cc[nH]n1)N1CCN(c2ncccn2)CC1,33.3
16,CCN1CC(c2ccccc2)CC2(CCN(Cc3ncc[nH]3)CC2)C1 (stereo unspecified),42.1
17,CCS(=O)(=O)N1CCC2(CC1)CN(c1ccsc1)C(=O)CO2,54.4
18,Cc1ccc(NC(=O)N2CCCC2)c(OCC2CCCO2)c1 (stereo unspecified),-8.11
19,CCc1nc(CCNC(=O)Nc2ccc(C(=O)NC)cc2C)cs1,1.28
20,Cc1noc([C@@H]2C[C@H]3OCC[C@H]3N(Cc3cc(C)c(C)o3)C2)n1,57.9
21,COc1ccc(C[C@H]2CN(c3cc(OC)ncn3)CC[C@H]2OC)cc1,74.8
22,COCc1csc(NC(=O)N2CCC(Cc3cnn(C)c3)C2)n1 (stereo unspecified),-27.8

row,SMILES,INHIBITION [%]
1,CN1CCCN(c2ncnc(N3CCOCC3)c2N)CC1,32.2
2,Cc1ccccc1OCCn1cnc2oc(C)c(C(=O)O)c2c1=O,-16.3
3,CN(C)CCNC(=O)c1cc2n(n1)CCN(C(=O)CC(C)(C)C)C2,-15.7
4,O=C(Nc1c(N2CCCC2)cccc1N1CCCC1)c1ccccn1,55.4
5,CC(C(=O)NCCN1CCCCC1)n1cncn1 (stereo unspecified),-5.07
6,CC(C)CN1C(=O)CO[C@@H]2CN(C(=O)NC(C)C)C[C@H]21,70.4
7,Cc1nc(C2CCCN2C(=O)CCc2ccc(F)cc2)ncc1C(N)=O (stereo unspecified),43.6
8,Cc1cc(C(=O)N2CC[C@H](N3CCN(C)CC3)[C@H](CCCO)C2)n(C)n1,-27.5
9,COc1ccc(NC(=O)C2CC(=O)N(C)C2)cn1 (stereo unspecified),45.7
10,O=C(Cc1cccs1)N1C[C@H]2CN(CC3CCCO3)CC[C@H]2C1 (stereo partly specified),30.3
11,N#CC1COCCN1C(=O)c1ccc2[nH]ccc2c1 (stereo unspecified),19.7
12,O=C(N1CCC(Oc2ccncc2)C1)C1(c2ccc(F)cc2)CC1 (stereo unspecified),52
13,O=C1COc2cc(C(=O)NCc3ccc(Cl)s3)ccc2N1,16.8
14,O[C@@H]1CN(Cc2cccc(F)c2)CC[C@H]1NCc1ccccn1,43.05
15,Fc1cccc(-c2nc(CN3CCCC3Cn3cncn3)co2)c1 (stereo unspecified),7.12
16,O=C(Nc1cccc(F)c1)NC1CCN(Cc2ccncc2)CC1,45.4
17,CC(COc1ccc(F)cc1F)NC(=O)NCCN1CCOCC1 (stereo unspecified),-32.4
18,Cc1nc(CCNC(=O)NC2CCCc3c2cnn3CCO)cs1 (stereo unspecified),26.9
19,CC(=O)Nc1ccc(-n2ccc3nc(N4CCCC4)ncc3c2=O)cc1,80.5
20,CCc1cnc(N2CCCC(CCC(N)=O)C2)nc1 (stereo unspecified),17.9
21,CSc1nccc(N2C[C@@H](CN3CCCCC3)[C@@H](CO)C2)n1,55.7
22,O=S1(=O)CCN(Cc2cccnc2)[C@H]2CCN(c3ncccn3)CC[C@H]21,46.8
